Hits are enriched below; roughly 5.4% of the tested compounds scored in any of these assays.
PNC assembly inh – inhibitors of perinucleolar compartment assembly; PC3M PTB-GFP, PNC prevalence imaging, 16 h; hits give low values; activity change (PNC), negative = inhibition, % at 10 µM; 3.1% of 140,000 active;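 active = readout at or below -70, meaning at least 70% loss of cells showing the perinucleolar compartment, a nuclear body marking cancer cells; inconclusive = readout between -30 and a set limit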;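 also: plate controls were DMSO wells for no effect and camptothecin positive control wells for full effect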
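PC3M cells stably expressing PTB-GFP, 750–1000 cells/well, treated 16 h at 37 °C with compound (23 nl of library stock), in duplicate. After paraformaldehyde fixation and Hoechst stain, imaged at 20x; PNC prevalence scored by image analysis.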
IMPase Li cell – cell-permeable IMPase inhibitors with lithium potentiation; 0.35% of 210,000 active; Potency, µM (top dose mostly 59.4 µM), for the others: top-dose activity, negative = IMPase inhibition, hits mostly inhibitors; CHO-M1 cells, IP1 TR-FRET (IP-One), carbachol + lithium;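 also: IP1 builds up when IMPase is blocked and the TR-FRET signal falls; potency is read from the fitted curve at half-maximal effect; plate controls were basal vehicle for no effect and high inhibitor control for full effect; nearly all actives have a fitted effect of over 50% in size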
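Steps: plate 2000 CHO-M1 cells per well and culture 16–30 h; add compound and lithium; incubate 30 min, 37C; add d2-IP1 tracer and Eu cryptate anti-IP1 antibody in lysis buffer; read after 10 min at room temperature.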
ALOX15B inhib – inhibitors of human 15-lipoxygenase 2 (ALOX15B). O15296. purified 15hLO-2, xylenol orange hydroperoxide absorbance. Potency, µM (highest dose often 57.1 µM), for the others: top-dose activity change, negative = inhibition, actives largely listed as inhibitors. 0.56% of 110,000 active. AID 881; also: potency is read from the fitted curve at half-maximal effect; nearly all actives have a fitted effect of over 60% in size
Target sequence (O15296 whole entry, looked up): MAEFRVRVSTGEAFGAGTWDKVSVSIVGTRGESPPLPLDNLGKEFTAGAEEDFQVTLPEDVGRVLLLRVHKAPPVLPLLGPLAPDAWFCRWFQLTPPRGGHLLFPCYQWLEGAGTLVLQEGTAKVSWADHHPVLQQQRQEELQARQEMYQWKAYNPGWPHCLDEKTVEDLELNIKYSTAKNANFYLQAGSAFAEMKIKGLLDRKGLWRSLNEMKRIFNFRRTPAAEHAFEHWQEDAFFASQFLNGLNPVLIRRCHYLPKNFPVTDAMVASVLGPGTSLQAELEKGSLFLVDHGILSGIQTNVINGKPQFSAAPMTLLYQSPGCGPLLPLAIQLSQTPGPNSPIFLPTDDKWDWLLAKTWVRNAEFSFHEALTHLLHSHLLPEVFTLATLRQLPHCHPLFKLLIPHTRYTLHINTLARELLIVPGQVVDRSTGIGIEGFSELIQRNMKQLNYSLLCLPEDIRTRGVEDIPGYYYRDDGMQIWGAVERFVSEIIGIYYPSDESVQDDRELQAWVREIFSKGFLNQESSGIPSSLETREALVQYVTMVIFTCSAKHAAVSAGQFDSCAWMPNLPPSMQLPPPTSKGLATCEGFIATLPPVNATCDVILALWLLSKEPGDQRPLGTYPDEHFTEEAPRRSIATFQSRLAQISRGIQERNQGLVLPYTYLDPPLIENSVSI
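Enzyme 50 nM, AA 45 uM, 25 mM Hepes pH 7.5 + 0.01% Triton X-100; cpd preinc 15 min RT, rxn 90 min RT; stop/detect with 200 uM XO + 300 uM Fe(II) in 50 mM H2SO4, 30 min; A573/A405.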
HPGD inh – HPGD (human) dehydrogenase inhibition. P15428. purified HPGD, NADH fluorescence kinetic, PGE2 substrate. Potency, µM, for inactives: at the top dose activity change, negative = inhibition, usual class: inhibitors. 4.3% of 150,000 active. AID 894; active = well fitted inhibition curve with a large enough effect, not every such curve was filed as active; inconclusive = small, poorly fitted or top-dose-only effect, or another doubt; inactive = no such curve, though single readings can be large or run the other way; also: potency is read from the fitted curve at half-maximal effect
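20 nM HPGD preincubated 15 min at room temperature with compound in 50 mM Tris-HCl pH 8, 0.01% Tween 20. Started with 1 mM NAD+ and 30 uM prostaglandin E2; NADH fluorescence (360/450 nm) read 5 times over 30-s intervals, last minus first.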
12-hLO inh – 12-hLO (ALOX12) enzyme inhibition; purified 12-hLO, xylenol orange hydroperoxide absorbance; Potency, µM (series often up to 57.1 µM), for inactives: at the highest dose activity change, negative = inhibition, most hits filed as inhibitors; 0.12% of 150,000 active; AID 1452; also: potency is read from the fitted curve at half-maximal effect; nearly all actives have a fitted effect of over 55% in size
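Hydroperoxide output read as Fe(III)-xylenol orange absorbance, 573-to-405 nm ratio, after 30 min reaction with 40 uM arachidonic acid. Enzyme: 150 nM purified human 12hLO, 15 min compound preincubation; 25 mM Hepes pH 7.0, room temperature.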
IMPase inh – membrane-permeable compound that blocks inositol monophosphatase. CHO-M1 cells, IP1 accumulation, HTRF TR-FRET ratio. P97697. 120,000 tested, under 10 active. inhibition (IP1 accumulation), % at 46.1 µM; active = well fitted curve in the direction sought with a large enough effect in the signal ratio, not every such curve was filed as active; inconclusive = small, poorly fitted or top-dose-only effect, or a change in a side signal; inactive = no such curve, though single readings can be large or run the other way; the % refers to the signal ratio;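 also: cells stimulated with carbachol in lithium chloride buffer; plate controls were DMSO basal wells for no effect and reference inhibitor wells for full effect; higher means more IMPase inhibition seen as more IP1 and lower FRET ratio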
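The IP-One HTRF competitive assay in carbachol-stimulated CHO-M1 cells quantifies cellular IP1. Compounds spanned up to 46 uM final, and activity is expressed as AC50 from concentration-response fits of the ratio and donor data.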
* hit, by the source's call; ? = inconclusive; . = not tested or not shown; ! = not confirmed by another sample; [ ] = dose if it differs, or a comment. Unless noted, calls follow the shape of the dose curve; as a rule, active = well fitted curve in the direction sought with a large enough effect; inconclusive = small, poorly fitted or top-dose-only effect, or another doubt; inactive = no such curve, though single readings can be large; an effect the other way counts as inactive or inconclusive. Unless noted, % is scaled to controls: 0 for no effect and ±100 for the full control effect.

SMILES	PNC assembly inh	IMPase Li cell	ALOX15B inhib	HPGD inh	12-hLO inh	IMPase inh
Cc1ccc(-c2nc(NC(=O)CSc3nc(C)nc4sc5c(c34)CCCC5)ns2)cc1	.	.	.	.	.	-1
Cc1nc2cc(C(=O)N3CCc4ccccc43)ccc2n1-c1ccc(F)c(F)c1	41	9%	.	14µM*	6%	.
COC(=O)[C@@]1(Cc2ccccc2)[C@H]2c3cc(C(=O)N4CCCC4)n(Cc4ccccn4)c3C[C@H]2CN1C(=O)c1ccccc1	.	1%	-4%	-9%	-3%	.
O=C(CSc1nnc(CNC(=O)c2cccs2)o1)NC1CCCC1	-100*	2%	.	-19%	6%	-10
CN(C)c1nc(NS(=O)(=O)c2ccc(Cl)cc2)nc(N(C)C)n1	-121*	3%[38.3 µM]	-6%	-2%	-1%	-1
O=C(NCCN1CCCCC1)c1ccc(-n2c(=O)c(=O)[nH]c3ccccc32)cc1	.	.	.	-8%	-6%	.
COc1ccc(CNC(=O)c2ccccc2[N+](=O)[O-])cc1	59	15%[38.3 µM]	14%	11µM*	-23%	6
CC(C)(C)c1ccc(OCCOCCn2c(-c3ccc(Cl)cc3)nc3ccccc3c2=O)cc1	.	.	.	.	.	5
CCCCC/C=C\C[C@@H](O)/C=C/C=C/C=C/[C@@H](O)CCCC(=O)O	.	6%	.	-6%	0%	.
COc1ccc(OC)c(CCNC(=O)Cn2sc3nc(C)cc(C)c3c2=O)c1	-9	26%[38.3 µM]	?	1.4µM*	?	7
CC(=O)[C@H]1CC[C@@H]2[C@]1(C)CC=C1[C@]23C=C[C@]2(C[C@H](O)CC[C@@]12C)[C@H](C(=O)O)[C@@H]3C(=O)O	.	.	-8%[11.4 µM]	.	5%[11.4 µM]	.
CCCOc1ccc(N)cc1N	-128*	24%[38.3 µM]	?	-14%	-10%	27
O=C(COc1ccc2oc(-c3ccccc3)cc(=O)c2c1)Nc1ccccc1	-112*	?	.	-14%	-1%	-2
CC(C)(C)OC(=O)N1CCC(c2cc(=O)n3[nH]c(-c4ccc(Cl)cc4)cc3n2)CC1	-84*	-8%[38.3 µM]	1%	-14%	3%	0
Cc1ccc(C)c(N2CCN(S(=O)(=O)c3ccc4oc(=O)c5ncn(C)c5c4c3)CC2)c1	.	.	.	.	.	-15
O=C(O)CCCn1nc(C(F)(F)F)c2c1CCCCC2	-92*	-24%[38.3 µM]	4%	-16%	-4%	1
CCOC(=O)c1c(-c2ccccc2)oc2cc(Br)c(OCc3ccccc3)cc12	.	.	.	.	.	-8
COc1ccc(-n2nc3cc(C)c(NC(=S)NC(=O)c4ccccc4C)cc3n2)cc1	17	13µM*	?	-13%	-13%	-10
O=C(CSc1nnc(SCC(=O)c2ccco2)s1)c1ccco1	-20	-6%[38.3 µM]	2%	32µM*	-11%	4
O=C(c1ccc(CNS(=O)(=O)c2cccc(Cl)c2)cc1)N1CCCC1	.	6%	.	.	.	.
Cc1ccc(Nc2nnns2)cc1C	-82*	3%[38.3 µM]	3%	22µM*	-8%	-8
CN(CC(=O)Nc1ccc(F)cc1)C(=O)CSc1nc2ncc(Cl)cc2[nH]1	.	2%	.	.	.	.
CC(Oc1cc(Cl)ccc1Cl)C(=O)N/N=C\c1ccnn1C (stereo not given)	-109*	5%	.	3%	2%	.
O=[N+]([O-])/C(=C\Nc1ccccc1)S(=O)(=O)c1ccccc1	19	5%[38.3 µM]	8%	-8%	-3%	-3
O=C(NCc1ccco1)c1cccnc1Cl	-11	-8%	.	?	-4%	.
SMILES	PNC assembly inh	IMPase Li cell	ALOX15B inhib	HPGD inh	12-hLO inh	IMPase inh
N#CC1=C(S)N(c2ccccc2)C(c2cccs2)NC1=O (stereo not given)	35	-4%	-1%	32µM*	2%	-2
C/C(=N\[N+](C)(C)C)c1ccc(C)c(C)c1	.	16%	0%[11.4 µM]	-1%	2%[11.4 µM]	.
Cc1ccc(S(=O)(=O)Nc2nc3ccc(S(=O)(=O)N4CCCC4)cc3s2)cc1	12	-7%[38.3 µM]	-20%	13µM*	-16%	0
COc1ccccc1N1CCN(c2nc(C)nc3c2oc2ccccc23)CC1	-102*	27%[38.3 µM]	24%	?	-14%	2
COCCn1c(=O)c(-c2cccc(C#N)c2)nc2cnc(OCc3ccccc3)nc21	.	24%	5%	.	.	.
CC1CCN(c2nc3ccccc3nc2SCC(=O)Nc2ccccc2C(C)C)CC1	.	.	.	.	.	4
C1=CC2CC1CC2CN1CCN(c2ccccc2)CC1 (stereo not given)	-81*	45%[38.3 µM]	1%	3%	-3%	4
CSc1ccc(C2c3c(oc4ccc(F)cc4c3=O)C(=O)N2c2ccc(C)cn2)cc1 (stereo not given)	.	.	.	.	.	-5
CCCCNc1nc(C)nc2c1nc(-c1ccccc1)n2C(C)CCCN(CC)CC (stereo not given)	.	19%	42%	?	-1%	.
N#CC1=C(N)SC(N)=C(C#N)C1c1c(Cl)cccc1Cl	?	?	-21%	?	-27%	-21
Cc1ccc(-c2nnc(Nc3ccc(S(N)(=O)=O)cc3)c3ccccc23)cc1S(=O)(=O)N1CCOCC1	.	.	.	.	.	-9
Cc1ccc(C)c(N2CCN(C(=O)C3CCCN(S(=O)(=O)c4c(C)[nH]c(=O)[nH]c4=O)C3)CC2)c1 (stereo not given)	-86*	-1%[38.3 µM]	-1%	-4%	3%	-7
CCNc1ccccc(C(=O)/C=C/c2ccc3c(c2)OCO3)c1=O	-28	31%[38.3 µM]	-20%	18µM*	?	1
O=C(Nc1cccnc1)c1ccc(COc2cc(Cl)ccc2Cl)o1	-14	-5%[38.3 µM]	48%	?	-12%	-16
CCCCC1(C)OC(=O)C(=Cc2c[nH]c3ccccc23)C(=O)O1 (stereo not given)	.	5%	.	.	.	.
CN(NC(=S)Nc1ccc(OC(F)F)cc1)C(=S)Nc1ccc(OC(F)F)cc1	-1	-7%	.	18µM*	-4%	8
COc1cccc([C@@H]2Oc3ccc(Br)cc3C(=O)[C@H]2OC(=O)NCCOc2ccccc2)c1	.	3%	.	-7%	.	.
CCCCNC(=O)CCCn1c(=S)[nH]c2cc3c(cc2c1=O)OCO3	?	4%[38.3 µM]	-1%	16µM*	-9%	-1
COc1ccc2c(c1)O[C@@H](c1ccc3c(c1)OCO3)[C@H](OC(=O)Nc1ccc(OC(F)F)cc1)C2=O	.	3%	.	-3%	.	.
Cc1ccc(Cl)c(OCC(=O)NCc2ccco2)c1	?	23%[38.3 µM]	-2%	-30%	6%	-1
CCOC(=O)CSc1ccc(S(=O)(=O)N(CC)CC)cc1[N+](=O)[O-]	.	1%	.	.	.	.
Cc1cccc(N2CCN(C(c3ccc(F)cc3)c3nnc(-c4ccccc4)o3)CC2)c1C (stereo not given)	.	.	.	.	.	-17
C=CCNC(=O)C(=O)N/N=C/c1cccc(Br)c1	.	0%	.	.	.	.
N[C@H](CCC(=O)N[C@H](CSN=O)C(=O)NCC(=O)O)C(=O)O	.	9%	53%	11µM*	-14%	-9

Screening data from PubChem.
